# Laboratory results from a collection of fitness landscapes (doi:10.1126/science.1257360).
# Whole data set: some 140,000 sequences, median “enrichment ratio after two sorts for PhoP signalling” near 0, cut for the highest 2% near 11. The list comes from a sample in which the highest values are over-represented; it also holds similar and randomly drawn sequences.
# B1: PhoQ; a variant is named by its letters at X, in order, P23837 (parent)
# chain: MKKLLRLFFPLSLRVRFLLATAAVVLVLSLAYGMVALIGYSVSFDKTTFRLLRGESNLFYTLAKWENNKLHVELPENIDKQSPTMTLIYDENGQLLWAQRDVPWLMKMIQPDWLKSNGFHEIEADVNDTSLLLSGDHSIQQQLQEVREDDDDAEMTHSVAVNVYPATSRMPKLTIVVVDTIPVELKSSYMVWSWFIYVLSANLLLVIPLLWVAAWWSLRPIEALAKEVRELEEHNRELLNPATTRELTSLVRNLNRLLKSERERYDKYRTTLTDLTHSLKTPLXXLQXXLRSLRSEKMSVSDAEPVMLEQISRISQQIGYYLHRASMRGGTLLSRELHPVAPLLDNLTSALNKVYQRKGVNISLDISPEISFVGEQNDFVEVMGNVLDNACKYCLEFVEISARQTDEHLYIVVEDDGPGIPLSKREVIFDRGQRVDTLRPGQGVGLAVAREITEQYEGKIVAGESMLGGARMEVIFGRQHSAPKDE
# Variants of: B1
# Assay: enrichment ratio after two sorts for PhoP signalling (ratio (wild type AVST 3.29)); higher = more functional
# Settings: with PhoP (E. coli)
row,Variant,enrichment ratio
1,SGSM,12.7
2,KSSM,≤ 0.25
3,NVSM,≤ 0.25
4,MMSM,7.2
5,KQAV,≤ 0.25
6,DAHD,≤ 0.25
7,QSHT,≤ 0.25
8,PIQW,≤ 0.25
9,FMCI,≤ 0.25
10,MYGI,≤ 0.25
11,ICFI,≤ 0.25
12,VCSA,≤ 0.25
13,YCHV,≤ 0.25
14,HSSA,≤ 0.25
15,SMEV,≤ 0.25
16,MVWM,0.553
17,MVPM,≤ 0.25
18,NVAK,≤ 0.25
19,MVAM,39.4
20,GVTM,8.91
21,GVPM,≤ 0.25
22,MVAK,5.7
23,GVAK,11.7
24,GVAM,15.2
25,SAME,0.508
26,WCYN,≤ 0.25
27,KFKF,≤ 0.25

row,Variant,enrichment ratio
1,GTRF,≤ 0.25
2,LCNN,≤ 0.25
3,KSNN,≤ 0.25
4,TSNL,12.5
5,FSNL,≤ 0.25
6,TSNN,12.2
7,KSNL,≤ 0.25
8,LVAI,≤ 0.25
9,NFCN,≤ 0.25
10,HVSV,≤ 0.25
11,KCSV,≤ 0.25
12,TCAV,13.4
13,VEEF,≤ 0.25
14,KCEF,≤ 0.25
15,TCAH,11.7
16,TCAE,≤ 0.25
17,TCSV,17.7
18,VCAH,≤ 0.25
19,KCAV,≤ 0.25
20,TCEF,13.2
21,KCAH,≤ 0.25
22,SLYY,≤ 0.25
23,DQFN,≤ 0.25
24,RPHE,≤ 0.25
25,SDPC,≤ 0.25
26,FRSR,≤ 0.25
27,TCLS,7.88

row,Variant,enrichment ratio
1,TCLA,11.9
2,TCAS,12.2
3,TCGY,20.3
4,VCSM,3.67
5,FCAS,≤ 0.25
6,TCSM,18.9
7,KCAS,≤ 0.25
8,TCVP,≤ 0.25
9,KCSM,≤ 0.25
10,TCNY,9.63
11,TCLT,4.19
12,RVLR,≤ 0.25
13,ENDI,≤ 0.25
14,MVRF,≤ 0.25
15,HGLK,≤ 0.25
16,GGGP,≤ 0.25
17,KHVK,≤ 0.25
18,VCMT,≤ 0.25
19,FCLK,1.84
20,TCIT,≤ 0.25
21,FCAN,≤ 0.25
22,KCSC,≤ 0.25
23,HVSC,≤ 0.25
24,TCMT,14.5
25,KCAN,≤ 0.25
26,TCLK,13.1
